According to PubChem BioAssay AID1053118 (Broad Institute, 2014):
Measured potencies and affinities stand elsewhere. Active and inactive are the calls of the source.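 How the source made its calls: active means fitted half-maximal concentration for ATP signal loss at most twice the top valid dose; inconclusive means flat curve between -70 and -30%, or an invalid fit; inactive means flat within ±30%, wrong direction, or potency past limit.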

Assay: viability loss in HepG2 hepatoma cells – cell-based, cherry-picks, set 5, cytotoxicity control, dose response (AID 1053118)
Details: ATP luminescence, 72 h; series mostly up to 26 µM

SMILES	outcome
C[C@H]1CN([C@@H](C)CO)C(=O)c2cc(-c3ccccc3)cnc2O[C@H]1CN(C)C(=O)c1cccc(F)c1	inactive
C[C@@H]1CN([C@@H](C)CO)C(=O)c2cc(-c3ccccc3)cnc2O[C@H]1CN(C)C(=O)c1cccc(F)c1	inactive
COc1cccc(-c2ccc3c(c2)[C@@H]2[C@@H](CCN2S(=O)(=O)c2cccc(OC)c2)[C@H](CO)N3)c1	inactive
C[C@@H]1CN([C@H](C)CO)C(=O)c2cc(NC(=O)CCCN(C)C)ccc2O[C@@H]1CN(C)Cc1ccc(-c2ccccc2)cc1	inactive
COC(=O)C[C@@H]1CC[C@H]2[C@H](COc3ccc(NC(=O)Cc4cccs4)cc3C(=O)N2C)O1	inactive
CO[C@H]1CN(C)C(=O)c2cc(NC(=O)Nc3ccc(Cl)c(Cl)c3)ccc2OC[C@@H](C)NC[C@H]1C	inactive
C[C@@H]1CN([C@H](C)CO)C(=O)c2cc(NC(=O)C3CCCCC3)ccc2O[C@@H]1CN(C)Cc1ccc(-c2ccccc2)cc1	inactive
C[C@H]1CN([C@@H](C)CO)C(=O)c2cc(NC(=O)CCCN(C)C)ccc2O[C@@H]1CN(C)Cc1ccc(-c2ccccc2)cc1	inactive
CN1c2ccc(-c3ccccc3)cc2[C@@H]2[C@@H](CCN2C(=O)CN2CCOCC2)[C@H]1CO	inactive
COc1cccc(CNC(=O)CCc2nnc3ccc(NCCCN4CCCC4=O)nn23)c1	inactive
Cc1cc(C)c(S(=O)(=O)Nn2cnnc2)c(C)c1	inactive
CCc1nc2c(OCCc3cccc(OC)c3)cccn2c1N(C)C(=O)c1ccc(C)cc1	inactive
COc1ncccc1C(=O)NC1CCCc2c1cnn2-c1ccc(C)c(C)c1 (stereo not drawn)	inactive
C[C@H](CO)N1C[C@H](C)[C@H](CN(C)Cc2ccc(-c3ccccc3)cc2)Oc2ccc(NC(=O)C3CCCCC3)cc2C1=O	inactive
N#C[C@@H]1[C@H](c2ccccc2C2=CCCCC2)[C@H](CO)N1S(=O)(=O)c1ccccc1	inactive
CN(C)C(=O)c1ccc(-c2ccc3c(c2)[C@H]2[C@H](CCN2C(=O)c2ccc(F)cc2)[C@H](CO)N3C)cc1	inactive
C[C@H](O)C#Cc1ccc2c(c1)O[C@H](CN(C)C)[C@@H](C)CN([C@@H](C)CO)S2(=O)=O	inactive
CC(C)C(=O)Nc1ccc2c(c1)C(=O)N(C)[C@@H]1CC[C@H](CC(=O)O)O[C@@H]1CO2	inactive
COc1ccc(CCNC(=O)C2CCN(Cc3nc(-c4ccccc4F)oc3C)CC2)cc1OC	inactive
COC(=O)C[C@@H]1CC[C@@H]2[C@H](COc3ccc(NC(=O)Cc4cccs4)cc3C(=O)N2C)O1	inactive
O=S(=O)(c1cccc(F)c1)N1CC[C@H]2[C@H](CO)Nc3ccc(-c4cccc(F)c4)cc3[C@H]21	inactive
Cc1ccc(C(O)c2ncc(-c3cccc4ccccc34)[nH]2)cc1F (stereo not drawn)	inactive
CC(C)(C)[S@@](=O)N1Cc2cc(C(=O)NCc3ccccc3F)nc(-c3cccc(-c4cncnc4)c3)c2[C@H]1CCO	inactive
